# DUSP3 inh: VHR1 phosphatase inhibitors, primary screen, biochemical, absorbance, uHTS; Dual specificity protein phosphatase 3 (Homo sapiens), P51452; recombinant VHR phosphatase, pNPP absorbance; inhibition, % at 13.3 µM; 290,000 tested, 0.52% active; in the data active means inhibition above about 50%
# Target sequence (P51452 whole entry, looked up): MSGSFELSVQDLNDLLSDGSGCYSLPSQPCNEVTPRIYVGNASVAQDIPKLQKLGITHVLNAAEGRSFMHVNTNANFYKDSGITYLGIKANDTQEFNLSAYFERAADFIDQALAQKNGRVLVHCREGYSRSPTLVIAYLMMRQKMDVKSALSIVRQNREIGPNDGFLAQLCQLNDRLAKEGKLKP
# CCHF vOTU inh: CCHFV vOTU protease inhibitors, primary screen, biochemical, Pep-AMC substrate, fluorescence; Crimean-Congo hemorrhagic fever virus L polyprotein viral ovarian tumor (vOTU) protease …; inhibition, % at 11.5 µM; 370,000 tested, 0.55% active; in the data active means inhibition above about 30%; further: 0% = vehicle wells with enzyme and 100% = no enzyme wells
# 3CLpro inhibitor: SARS-CoV 3CLpro protease inhibitors, primary screen, biochemical, quenched FRET; Replicase polyprotein 1ab (Severe acute respiratory syndrome coronavirus), P0C6X7; recombinant SARS-CoV 3CLpro, quenched FRET peptide cleavage; inhibition, % at 6 µM; 290,000 tested, 0.14% active; in the data active means inhibition above about 12%
# BJeLR viability: MLPCN primary cell-based screen for lethality selective to Ras in HRASV12 cells; 300,000 tested, 0.17% active; BJeLR (HRASV12) viability, CellTiter-Glo ATP luminescence, 48 h; AID 1554, 2009; inhibition, % (no concentration beside the values); in the data active means inhibition above about 50%
# MazF activator: activators of E. coli MazEF toxin-antitoxin RNase, primary screen, biochemical, fluorescence, uHTS | Endoribonuclease toxin MazF (Escherichia coli (strain K12)), P0AE70 | AID 504720, 2011 | activation, % at 20 µM | FAM/BHQ RNA-DNA oligo cleavage fluorescence, 5 h | 350,000 tested, 0.32% active; in the data active means activation above about 50%
# Target sequence (P0AE70 whole entry, looked up): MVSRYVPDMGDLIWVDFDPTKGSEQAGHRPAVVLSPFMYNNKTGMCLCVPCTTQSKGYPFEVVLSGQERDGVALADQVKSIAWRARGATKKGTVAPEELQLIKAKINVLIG
# * = called active by the depositor; / = no result shown; + = active, no number; ! = repeats disagree. In the library only some 1.4% were active in any assay of this set; here they are far more common.
SMILES,DUSP3 inh,CCHF vOTU inh,3CLpro inhibitor,BJeLR viability,MazF activator
Nn1c(SCC(=O)N2c3ccccc3Sc3ccc(Cl)cc32)nnc1-c1cc(-c2ccc(F)cc2)n[nH]1,/,16.3,/,/,/
O=C(C1CCN(c2ncnc3c2sc2cccc(F)c23)CC1)N1CCCCC1,/,-0.5,/,/,/
O=C(O)CC/C(=C\c1ccc2c(c1)OCO2)c1nc2ccccc2s1,7.4,12.2,4.0,-3.9,59.9*
CN(C)/C=c1\sc2c(C#N)cc(C(=O)c3ccc(Br)cc3)n2c1=O,28.0,8.3,3.0,6.2,+
Cn1ncnc2c(=O)n(C)c(=O)nc1-2,/,/,/,21.4,-5.9
Cc1c(Cl)cccc1-c1ccc(/C=N/n2cnnc2)o1,58.8*,15.8,-3.1,1.6,-4.7
CCOC(=O)[C@]12CCCCC/C=C\1N(Cc1ccc(OC)cc1)C(=O)[C@H]2CC(=O)NCCc1ccccc1OC,/,8.4,/,/,/
Cc1ccc(NC(=S)NC(NC(=O)c2ccccc2C)C(Cl)(Cl)Cl)c(C)c1 (stereo not drawn),2.2,15.2,12.8*,-6.0,5.9
O=C(O)CC/C(=C\c1ccc(Cl)c([N+](=O)[O-])c1)c1nc2ccccc2s1,-1.5,10.6,5.4,12.4,-2.2
COc1cc(C(C)=O)ccc1Oc1ncnc2c1cnn2-c1ccccc1,-4.7,2.5,-0.9,0.6,60.2*
Cc1ccc(S(=O)(=O)N2CCCC2c2cccc3[nH]cc(C)c23)cc1 (stereo not drawn),/,4.0,/,/,/
CCOc1ccc(Nc2nc(N)nc(CCl)n2)cc1,27.7,-9.6,-0.5,98.9*,-1.6
Cc1cc(C(=O)CCl)c(C)n1Cc1ccco1,12.3,-9.2,25.1*,8.1,7.3
CCCCC(=O)NC(c1ccc(C(C)C)cc1)c1ccc2cccnc2c1O (stereo not drawn),12.7,-3.1,8.2,53.7*,-1.2
COC(=O)c1cc2c(=O)c3ccccc3oc2nc1/C=C/N(C)C,19.7,-14.0,0.7,3.8,85.2*
COc1ccc2[nH]c3c(NCCN(C(C)C)C(C)C)ncnc3c2c1,20.0,-16.4,-1.7,/,8.3
O=C1C=C(N2CCOCC2)c2cccc3cccc1c23,/,10.8,/,/,-546.0
O=C(c1ccccc1F)N1CCN(c2cccc(C(F)(F)F)c2)CC1,33.4,7.1,0.9,12.0,-3.5
Cc1ccc(NCc2nnc(SCC(=O)c3ccc4c(c3)OCCO4)o2)c(C)c1,12.9,7.9,-9.0,8.8,52.4*
Cc1cc(=O)n2nc(N3CCC(C(=O)NCc4ccccc4)CC3)sc2n1,52.1*,8.1,-3.1,-5.1,-0.5
Cc1cn(-c2cc(NC(=O)c3ccc(C)c(Nc4nccc(-c5cccnc5)n4)c3)cc(C(F)(F)F)c2)cn1,/,-9.4,/,/,/
CC(COc1ccc(C#N)cc1F)CN1CCC(C(O)(c2ccccc2)c2ccccc2)CC1 (stereo not drawn),/,-0.7,/,/,/
Cc1ccc(C2=CCN(C)C(=O)N2c2ccc([N+](=O)[O-])cc2)cc1,/,4.4,/,/,/
CCCCCC[C@@H](CN(CCCC)S(C)(=O)=O)c1ccccc1,/,23.9,/,/,/
O=C1Nc2ccccc2/C1=C/c1cnc(-c2ccccc2)[nH]1,-22.5,-1.9,-2.7,-3.0,98.0*
SMILES,DUSP3 inh,CCHF vOTU inh,3CLpro inhibitor,BJeLR viability,MazF activator
Nc1nc(CSc2nc3ccccc3s2)nc(N2CCOCC2)n1,53.0*,14.0,3.2,-5.1,-2.0
COc1ccc(C(=O)/C=C/C(=O)N(CC(=O)NC2CCCCC2)Cc2ccccc2OC)c(O)c1,38.3,-8.1,4.2,51.4*,7.1
CCOc1ccccc1CN1CCNC(=O)C1CC(=O)NC1CCCCC1 (stereo not drawn),51.2*,-6.2,-6.8,-1.4,6.6
CCOc1cc(/C=C2/NC(=O)N(Cc3ccccc3F)C2=O)ccc1O,22.2,16.1,-7.7,5.6,-3.8
Cn1cnc(S(=O)(=O)Nc2ccccc2N2CCOCC2)c1,-7.9,-6.2,1.4,1.6,10.2
CC1(C)CC(NS(=O)(=O)c2ccc(Cl)cc2)CC(C)(C)N1,53.9*,-5.3,1.3,1.0,2.0
Clc1cccc(-c2ccc(/C=N/n3cnnc3)o2)c1Cl,13.2,-1.0,-4.7,-6.3,1.8
Cc1n[nH]c(=S)n1/N=C/c1ccc(-c2ccccc2[N+](=O)[O-])o1,12.9,11.0,7.0,-0.1,11.7
COc1cccc(-c2cc(C(F)(F)F)c3c(N)c(C#N)sc3n2)c1,40.7,/,-0.7,1.9,/
O=[N+]([O-])c1cccc(OCc2cn3cccnc3n2)c1,52.7*,4.1,2.3,-5.1,-31.5
Cn1c(=O)oc2cc(S(=O)(=O)NCCc3ccccc3)ccc21,57.4*,7.9,0.4,-2.3,-8.8
Cc1ccc(C(=O)NC2CCCCN(Cc3cccc(Cl)c3)C2=O)c(C)c1 (stereo not drawn),/,4.7,/,/,/
Nn1c(SCC(=O)Nc2cccc3ccccc23)nnc1-c1cc(-c2ccc(Cl)cc2)n[nH]1,/,5.1,/,/,/
O=C(c1ccc(C(F)(F)F)cc1)N1CCC(=O)N(C(CO)Cc2ccccc2)CC1 (stereo not drawn),/,-3.4,/,4.3,31.3
CNC(=S)N/N=C/c1ccc(-c2ccc(C(=O)O)cc2)o1,1.4,-37.0,0.7,51.5*,-3.7
CC(=O)Nc1ccc(NS(=O)(=O)c2cccc3nonc23)cc1,57.5*,-5.7,-5.0,0.3,8.6
Cc1onc(-c2ccccc2Cl)c1C(=O)Nc1ccc2c(c1)OCO2,51.0*,6.7,-0.9,-5.1,0.9
CC(C)C[C@@H]1NC(=O)[C@H]2C[C@]3(c4ccccc4)c4ccccc4N[C@H]3N2C1=O,/,7.6,/,/,/
COC(=O)CSc1nc2ccc(C)cc2cc1C#N,49.8,-4.0,3.1,-2.9,901.4*
CCCCCCCN(C(=O)CCl)c1cccc(C)c1,-9.7,-11.3,5.5,91.9*,-2.6
CCOc1ccc(CCNC(=O)c2ccc(C)c(S(=O)(=O)N3CCOCC3)c2)cc1OCC,/,1.5,/,/,-12.9
Cc1oc(-c2ccc(Cl)cc2)nc1CN1CCCC(C(=O)N2CCN(C(=O)c3ccco3)CC2)C1 (stereo not drawn),52.3*,9.1,3.1,8.1,5.3
O=c1c(Cl)nc2cc(Cl)ccc2n1CCNc1ncc(C(F)(F)F)cc1Cl,-8.2,/,0.3,87.8*,23.6
COc1cc(NS(=O)(=O)c2ccc(C)cc2)c2ncccc2c1,17.7,-3.5,-2.8,23.2,1.4
CCOC(=O)N1CCC(N(CCN(C)C)C(=S)Nc2ccc(OCC)cc2)CC1,53.7*,-11.3,0.0,-3.3,/
CN1C(=O)c2cc(NC(=O)C3CCCCC3)ccc2OC[C@H]2O[C@@H](CC(=O)NC3CCCC3)CC[C@H]21,/,0.8,/,/,/
COC(=O)[C@]12C[C@H](CC(=O)N3CCSCC3)C(=O)N(Cc3ccco3)C1=C[C@H](COCc1ccccc1)O[C@@H]2C,/,4.1,/,/,/

# Screening results (PubChem BioAssay)
